# Measurements published in PubChem BioAssay AID686979 (National Center for Advancing Translational Sciences (NCATS), 2013).
# Out of some 420,000 compounds screened, about 50,000 (12%) were called active. About 26% were inconclusive and are not listed. Shown is part of a subset that was picked to be rich in actives. Values without a mark were called inactive. Calls follow the shape of the dose curve; as a rule, active = well fitted inhibition curve with a large enough effect; inconclusive = small, poorly fitted or top-dose-only effect; inactive = flat fitted curve, though single readings scatter.
# Assay: qHTS for Inhibitors of human tyrosyl-DNA phosphodiesterase 1 (TDP1): qHTS in cells in presence of CPT; also: nearly all actives have a fitted effect of over 55% in size
# Conditions: chicken DT40 Tdp1-/-;hTDP1 cells + 20 nM CPT, ATP luminescence, 48 h; series mostly up to 46.2 µM; activity change, negative = growth inhibition: at the top concentration
# Text: Human tyrosyl-DNA phosphodiesterase 1 (TDP1) is a novel repair gene, and we propose to use it as a new target for anticancer drug development. TDP1 is not an essential protein, but under treatment with topoisomerase I poison (camptothecin: CPT), TDP1 works as a critical factor for cell survival. To directly identify novel TDP1 inhibitors active in a cellular environment, we have knocked-out the Tdp1 gene in chicken DT40 cells (Tdp1-/-) and generated a complemented counterpart cells that contains a stable transfection of the human TDP1 gene (Tdp1-/-;hTDP1 cells). For the primary screen, Tdp1-/-;hTDP1 cells will be exposed to small molecules in the presence or absence of CPT, and their growth kinetics will be evaluated after 48 hours by measuring ATP activity. […] The hit compounds will then be evaluated in the presence or absence of CPT using Tdp1-/- cells. […] In tertiary assays, biochemical gel-based assays will be used to assess whether the hit compounds specifically target TDP1. To this end, we have screened this cell line against the MLSMR in two primary screens. In one screen we add CPT and in the other we screen in the absence of CPT; this AID represents the screen where CPT was present. NIH Chemical Genomics Center [NCGC] NIH Molecular Libraries Probe Centers Network [MLPCN] MLPCN Grant: MH095538 Assay Submitter (PI): Yves Pommier, NCI
# DT40-hTDP1 cells with 20 nM Camptothecin (add 20 microL of 1 mM CPT stock in 1 L of cell culture medium) were dispensed at 400 cells/5microL/well in tissue culture treated 1536-well white wall/solid bottom assay plates (Greiner Bio-One North America, NC, U.S.A.) using a Multidrop Combi 8 channel dispenser (Thermo Fisher, Waltham, MA, USA). 23 nL compounds and controls were transferred using the pin tool (Kalypsys, San Diego, CA, USA) to the assay plates. The assay plates were then incubated at 37 masculineC for a minimum 48 hr. Three microL of Cell Titer Glo solution was added to the plates and incubated at RT in dark for 30 min. Luminescence was read using ViewLux (Perkin Elmer) with 1 sec exposure slow speed, high gain and 2x binning.
# % is scaled to controls: 0 for no effect and ±100 for the full control effect; potency is read from the fitted curve at half-maximal effect.
Compound,"activity change, negative = growth inhibition",Potency
COC(=O)Cc1nc2c(N)nc(N)nc2[nH]c1=O,1.28%,
N#Cc1cc([N+](=O)[O-])ccc1NCC1CCCO1 (stereo not drawn),-1.48%,
COC(=O)C1=CN(Cc2ccc(OC)cc2)C=C(C(=O)OC)C1c1ccc(O)c(OC)c1,-10.8%,
COc1ccc(-n2c(=O)c3sc4ccccc4c3n(CC(=O)Nc3cccc(C)c3)c2=O)cc1,,inactive
CC1(C(=O)NS(=O)(=O)Cc2cccc(Cl)c2)CCN1C(=O)Cc1ccccc1 (stereo not drawn),-21.3%,
NC(CSC1(c2ccccc2)c2ccccc2-c2ccccc21)C(=O)O (stereo not drawn),-18.1%,
COc1ccc(CNC(=O)C[C@H]2C[C@H](C(=O)N3CCOCC3)[C@@]3(CCC4CCCC4)c4[nH]c5ccc(Cl)cc5c4CCN3C2=O)cc1OC,,16.4 µM (active)
C/C(CC(=O)Nc1ccc(N(C)C)cc1)=N\NC(=O)c1ccccc1F,-17.5%,
CCOC(=O)C(C)n1cnc2c(nnn2-c2cccc(OC)c2)c1=O (stereo not drawn),-3.77%,
Cc1cccc(C(=O)NNC(=O)CSc2nnc(C(C)C)n2C)c1,-15.2%,
CCCCn1c(SCC(=O)N2CCC(C(=O)OCC)CC2)nc2cc(S(N)(=O)=O)ccc21,-9.44%,
O=NN(CCCl)C(=O)NCCc1cccc[n+]1[O-],-1.12%,
CCCCCNC(=O)C(c1ccc(OC)cc1)n1c(=O)c(-c2ccccc2)nc2ccccc21 (stereo not drawn),,23.1 µM (active)
COC(=O)c1ccc(S(=O)(=O)N2CCC(c3nc4ccccc4o3)CC2)cc1,-17.1%,
Cc1cc(Cl)ccc1NC(=S)N1CCC(C(N)=O)(N2CCCCC2)CC1,-16.5%,
CC(C)Nc1ccc(-n2nc3ccccc3[n+]2[O-])cc1,11.5%,
COC(=O)c1sc(SC)c(S(=O)(=O)C(C)C)c1N/N=C(\C#N)S(=O)(=O)c1ccccn1,1.69%,
COc1ccc([N+](=O)[O-])cc1N(CC(O)CN(CC(C)C)CC(C)C)S(=O)(=O)c1ccc(C)cc1 (stereo not drawn),,25.9 µM (active)
COc1ccc(OC)c(NC(=O)C2CCCN2S(=O)(=O)c2cccc3nsnc23)c1 (stereo not drawn),,inactive
NC(=O)NCCCC(=O)O,0.521%,
CN(C)CCN(C(=O)CN1C(=O)c2ccccc2C1=O)c1nc2cc3c(cc2s1)OCCO3,-10.4%,
CC1O[C@@H](OC2C(O)C(C)O[C@H](OC(=O)[C@]34CCC(C)(C)C[C@H]3C3=CCC5[C@@]6(C)CC(O)C(O[C@@H]7OC(CO)C(O)[C@@H](O)[C@@H]7O)[C@@](C)(C(=O)O)C6CC[C@@]5(C)[C@]3(CO)CC4)C2O[C@H]2OC(C)[C@@H](O[C@@H]3OCC(O[C@@H]4OC(CO)C(O)[C@H](O)C4O)[C@@H](O)[C@@H]3O)[C@H](O)C2O)C(O)C(O)C1O (stereo partly drawn),11.8%,
CC(Oc1ccc(F)cc1)C(=O)N1CCN(c2ncccn2)CC1 (stereo not drawn),-7.25%,
CCn1c(SCC(=O)NC2CC2)nnc1-c1ccccc1OC,6.21%,
COc1ccc(NC(=O)CCNC(=O)Cn2ccc3ccccc3c2=O)c(OC)c1,1.62%,
COc1ccc(C)cc1N(CC(=O)NC(C)c1ccccc1)S(C)(=O)=O (stereo not drawn),6.36%,
O=C(CN1C(=O)NC2(CCOc3ccccc32)C1=O)NCc1ccc(F)cc1 (stereo not drawn),-2.81%,
Cc1cc(C)cc(N(CCC#N)C(=O)CN2C(=O)NC3(CCCC3)C2=O)c1,-11.4%,
